# PubChem BioAssay AID1159580 (chemical genetic matrix, 2015)
# Out of some 5,500 compounds screened, about 2,000 (36%) were called active. Roughly 18% stayed inconclusive and do not appear here. The list shows a part of the results. Unmarked numbers belong to inactive results. Cut-off read from the data, not from the text of the source: active = normalized growth mostly below about 0.91 (no sharp cut-off); inconclusive = no clear call, values can overlap the other calls; inactive = mostly above about 0.92.
# Assay: chemical genetic growth profiling, strain panel (AID 1159580);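 note: tested at 20 µM; growth read once vehicle control cultures reached saturation at 30 °C; 1 = growth at the plate median or of vehicle wells; lower values mean less growth of the strain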
# Details: S. cerevisiae deletion strains, growth OD
# [1] = locus YDL101C, strain DUN1, hits give low values
# [2] = locus YHR030C, strain SLT2, hits give low values
smiles,measurement,setting,value
N#CC(C#N)=NNc1ccc(C(F)(F)F)cc1,normalized growth,"locus YAR019C, strain CDC15, hits give low values",0.135 (active)
same,normalized growth,"locus YBL105C, strain PKC1, hits give low values",0.148 (active)
same,normalized growth,"locus YBR135W, strain CKS1, hits give low values",0.135 (active)
same,normalized growth,"locus YBR136W, strain MEC1, hits give low values",0.147 (active)
same,normalized growth,"locus YBR160W, strain CDC28, hits give low values",0.168 (active)
same,normalized growth,"locus YDL017W, strain CDC7, hits give low values",0.178 (active)
same,normalized growth,"locus YDL028C, strain MPS1, hits give low values",0.311 (active)
same,normalized growth,[1],0.124 (active)
same,normalized growth,"locus YDL108W, strain KIN28, hits give low values",0.152 (active)
same,normalized growth,"locus YDL132W, strain cdc53, hits give low values",0.126 (active)
same,normalized growth,"locus YDL214C, strain PRR2, hits give low values",0.131 (active)
same,normalized growth,"locus YDR052C, strain DBF4, hits give low values",0.255 (active)
same,normalized growth,"locus YDR054C, strain cdc34, hits give low values",0.138 (active)
same,normalized growth,"locus YDR226W, strain ADK1, hits give low values",0.178 (active)
same,normalized growth,"locus YDR477W, strain SNF1, hits give low values",0.116 (active)
same,normalized growth,"locus YER123W, strain YCK3, hits give low values",0.116 (active)
same,normalized growth,"locus YER133W, strain GLC7, hits give low values",0.11 (active)
same,normalized growth,"locus YFL009W, strain cdc4, hits give low values",0.132 (active)
same,normalized growth,"locus YFL029C, strain CAK1, hits give low values",0.138 (active)
same,normalized growth,"locus YFR003C, strain YPI1, hits give low values",0.339 (active)
same,normalized growth,"locus YFR019W, strain FAB1, hits give low values",0.12 (active)
same,normalized growth,"locus YFR028C, strain CDC14, hits give low values",0.144 (active)
same,normalized growth,"locus YGR040W, strain KSS1, hits give low values",0.113 (active)
same,normalized growth,"locus YGR052W, strain FMP48, hits give low values",0.129 (active)
same,normalized growth,"locus YGR092W, strain DBF2, hits give low values",0.105 (active)
same,normalized growth,[2],0.144 (active)
same,normalized growth,"locus YHR079C, strain IRE1, hits give low values",0.155 (active)
same,normalized growth,"locus YHR082C, strain KSP1, hits give low values",0.169 (active)
same,normalized growth,"locus YHR205W, strain SCH9, hits give low values",0.0194 (active)
same,normalized growth,"locus YIL147C, strain SLN1, hits give low values",0.397 (active)
same,normalized growth,"locus YJL095W, strain BCK1, hits give low values",0.116 (active)
same,normalized growth,"locus YJL128C, strain PBS2, hits give low values",0.149 (active)
same,normalized growth,"locus YJL157C, strain FAR1, hits give low values",0.106 (active)
same,normalized growth,"locus YJR016C, strain ILV3, hits give low values",0.13 (active)
same,normalized growth,"locus YJR066W, strain TOR1 (second series), hits give low values",0.116 (active)
same,normalized growth,"locus YJR066W, strain TOR1, hits give low values",0.146 (active)
same,normalized growth,"locus YKL048C, strain ELM1, hits give low values",0.134 (active)
same,normalized growth,"locus YKL067W, strain YNK1, hits give low values",0.113 (active)
same,normalized growth,"locus YKL101W, strain HSL1, hits give low values",0.112 (active)
same,normalized growth,"locus YKL193C, strain SDS22, hits give low values",0.118 (active)
same,normalized growth,"locus YKL203C, strain TOR2, hits give low values",0.132 (active)
same,normalized growth,"locus YLR113W, strain HOG1, hits give low values",0.166 (active)
same,normalized growth,"locus YLR133W, strain CKI1, hits give low values",0.109 (active)
same,normalized growth,"locus YLR403W, strain SFP1, hits give low values",0.0217 (active)
same,normalized growth,"locus YML070W, strain DAK1, hits give low values",0.106 (active)
same,normalized growth,"locus YMR001C, strain CDC5, hits give low values",0.133 (active)
same,normalized growth,"locus YMR205C, strain PFK2 (second series), hits give low values",0.104 (active)
same,normalized growth,"locus YMR277W, strain FCP1, hits give low values",0.119 (active)
same,normalized growth,"locus YNL006W, strain LST8, hits give low values",0.194 (active)
same,normalized growth,"locus YNL020C, strain ARK1, hits give low values",0.128 (active)
same,normalized growth,"locus YNL161W, strain CBK1, hits give low values",0.137 (active)
same,normalized growth,"locus YNL183C, strain NPR1, hits give low values",0.141 (active)
same,normalized growth,"locus YNL207W, strain RIO2, hits give low values",0.155 (active)
same,normalized growth,"locus YNL222W, strain SSU72, hits give low values",0.131 (active)
same,normalized growth,"locus YNL307C, strain MCK1 (second series), hits give low values",0.133 (active)
same,normalized growth,"locus YOL078W, strain AVO1, hits give low values",0.117 (active)
same,normalized growth,"locus YOL136C, strain PFK27, hits give low values",0.111 (active)
same,normalized growth,"locus YOR061W, strain CKA2, hits give low values",0.108 (active)
same,normalized growth,"locus YOR119C, strain RIO1, hits give low values",0.119 (active)
same,normalized growth,"locus YOR231W, strain MKK1, hits give low values",0.126 (active)
same,normalized growth,"locus YOR329C, strain SCD5, hits give low values",0.187 (active)
same,normalized growth,"locus YPL031C, strain PHO85, hits give low values",0.116 (active)
same,normalized growth,"locus YPL153C, strain RAD53, hits give low values",0.107 (active)
same,normalized growth,"locus YPL204W, strain HRR25, hits give low values",0.115 (active)
same,normalized growth,"locus YPL209C, strain IPL1, hits give low values",0.135 (active)
same,normalized growth,"locus YPL256C, strain CLN2, hits give low values",0.179 (active)
same,normalized growth,"locus YPR025C, strain CCL1, hits give low values",0.154 (active)
same,normalized growth,"locus YPR106W, strain ISR1, hits give low values",0.116 (active)
same,normalized growth,"locus YPR111W, strain DBF20, hits give low values",0.122 (active)
same,normalized growth,"strain NNK1, hits give low values",0.124 (active)
same,normalized growth,"strain TSCII, hits give low values",0.137 (active)
CC(=O)CC(C)=Nc1ccc(C(F)(F)F)cc1,normalized growth,"locus YAL013W, strain DEP1, hits give low values",0.989
same,normalized growth,"locus YBR229C, strain ROT2, hits give low values",0.991
same,normalized growth,[1],0.994
same,normalized growth,"locus YDL134C, strain PPH21, hits give low values",1.03
same,normalized growth,"locus YDR150W, strain NUM1, hits give low values",0.908
same,normalized growth,"locus YEL061C, strain CIN8, hits give low values",1.01
same,normalized growth,"locus YGR078C, strain PAC10, hits give low values",0.981
same,normalized growth,"locus YGR229C, strain SMI1, hits give low values",1.02
same,normalized growth,[2],1.08
same,normalized growth,"locus YHR087W, strain rtc3, hits give low values",0.971
same,normalized growth,"locus YJL187C, strain SWE1, hits give low values",0.995
same,normalized growth,"locus YJR043C, strain POL32, hits give low values",1.01
same,normalized growth,"locus YJR075W, strain HOC1, hits give low values",1.05
same,normalized growth,"locus YLR039C, strain RIC1, hits give low values",1.05
same,normalized growth,"locus YLR058C, strain SHM2 (second series), hits give low values",1
same,normalized growth,"locus YLR085C, strain ARP6, hits give low values",1.03
same,normalized growth,"locus YLR262C, strain YPT6, hits give low values",1.04
same,normalized growth,"locus YML094W, strain GIM5, hits give low values",0.993
same,normalized growth,"locus YMR219W, strain ESC1, hits give low values",1
same,normalized growth,"locus YMR263W, strain SAP30, hits give low values",1.05
same,normalized growth,"locus YNL153C, strain GIM3, hits give low values",0.985
same,normalized growth,"locus YNL298W, strain CLA4 (second series), hits give low values",1.05
same,normalized growth,"locus YNL322C, strain KRE1, hits give low values",1
same,normalized growth,"locus YNR030W, strain Alg12, hits give low values",1.02
same,normalized growth,"locus YPL055C, strain LGE1, hits give low values",0.939
same,normalized growth,"locus YPL241C, strain CIN2, hits give low values",1.08
same,normalized growth,"locus YPR135W, strain CTF4, hits give low values",0.969
